Data taken from PubChem BioAssay (NCI).
This is part of a sample that, as a whole, favours compounds with a hit. Of some 79,000 tested, about 15% had one in any assay. Activity calls are given as the source filed them. Cut-off read from the data, not from the text of the source: active = growth inhibition above about 70%; inactive = the rest.

How the values were obtained:
[1] = NCI Yeast Anticancer Drug Screen. Data for the wt1 strain (AID 149);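 note: 0% = growth of vehicle-treated wt1 cultures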; conditions: S. cerevisiae wt1 strain (SPY 50644) growth inhibition, hits give high values
Outline: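 Using yeast strain wt1, compound-induced growth inhibition was determined against vehicle-treated cultures.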

[2] = NCI Yeast Anticancer Drug Screen. Data for the rad50EPP+ strain (AID 151);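 note: 0% = growth of vehicle-treated control cultures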; conditions: S. cerevisiae rad50 mutant strain, hits give high values
Outline: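 Compounds were applied to the rad50EPP+ yeast strain, which bears a defined DNA repair alteration, and growth inhibition was determined relative to vehicle-treated cultures.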

[3] = NCI Yeast Anticancer Drug Screen. Data for the mgt1 strain (AID 153); conditions: S. cerevisiae mgt1 mutant growth inhibition, hits give high values
Outline: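 Strain: mgt1 yeast, one of a set carrying defined DNA damage repair or cell cycle control alterations. Compound-treated growth compared with vehicle.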

[4] = NCI Yeast Anticancer Drug Screen. Data for the rad50 strain (AID 155);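 note: 0% = growth of vehicle-only cultures of the same strain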; conditions: S. cerevisiae rad50 strain growth inhibition, hits give high values
Outline: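 Relative growth inhibition (compound vs vehicle) was measured in yeast with a defined repair-gene alteration.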

[5] = NCI Yeast Anticancer Drug Screen. Data for the mec2-1 strain (AID 157); conditions: S. cerevisiae mec2-1 strain, hits give high values
Outline: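 Strain: mec2-1 (DNA repair/cell cycle alteration). Compound exposure, then growth measured; inhibition expressed relative to vehicle.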

[6] = NCI Yeast Anticancer Drug Screen. Data for the rad14 strain (AID 159);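 note: 0% = growth of vehicle-treated control cultures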; conditions: S. cerevisiae rad14 strain growth inhibition, hits give high values
Outline: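 Screen for anticancer potential: a yeast strain altered in DNA damage repair is grown with compound, and reduced growth is quantified against vehicle controls.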

[7] = NCI Yeast Anticancer Drug Screen. Data for the sgs1 mgt1 strain (AID 161);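 note: 0% = growth of cultures given vehicle only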; conditions: S. cerevisiae sgs1 mgt1 strain, hits give high values
Outline: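 Read-out: growth inhibition vs vehicle controls. Cells: mutant yeast strain deficient in DNA damage repair.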

[8] = NCI Yeast Anticancer Drug Screen. Data for the CLN2oe strain (AID 163);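 note: 0% = growth of vehicle-only control cultures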; conditions: S. cerevisiae CLN2oe strain, hits give high values
Outline: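 Growth of a genetically modified yeast strain is measured after compound exposure and compared with cultures given vehicle alone.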

[9] = NCI Yeast Anticancer Drug Screen. Data for the cln2 rad14 strain (AID 165);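 note: 0% = growth equal to vehicle treated cultures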; conditions: S. cerevisiae cln2 rad14 strain, hits give high values
Outline: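 Compounds are applied to the cln2 rad14 yeast strain, and growth is then compared with that of vehicle-treated cultures to give inhibition.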

[10] = NCI Yeast Anticancer Drug Screen. Data for the bub3 strain (AID 167); conditions: S. cerevisiae bub3 mutant strain, hits give high values
Outline: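 Screening used yeast with an engineered genetic alteration affecting cell cycle control. Compound-exposed cultures were compared with vehicle cultures, and reduced growth was taken as inhibition.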

[11] = NCI Yeast Anticancer Drug Screen. Data for the wt2 strain (AID 169);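 note: 0% = growth of vehicle-treated yeast cultures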; conditions: S. cerevisiae wt2 strain growth inhibition, hits give high values
Outline: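 This strain belongs to a panel of yeast strains with defined genetic alterations in DNA damage repair or cell cycle control. Compounds are applied, and growth inhibition is measured against vehicle-treated cultures.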

[12] = NCI Yeast Anticancer Drug Screen. Data for the mlh1 strain (AID 171);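 note: 0% = growth of vehicle-treated control cultures of the same strain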; conditions: S. cerevisiae mlh1 strain growth inhibition, hits give high values
Outline: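 Growth of the mutant yeast strain after compound exposure, expressed as inhibition relative to vehicle-only controls.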

[13] = NCI Yeast Anticancer Drug Screen. Data for the mlh1 rad18 strain (AID 175); conditions: S. cerevisiae mlh1 rad18 strain growth inhibition, hits give high values
Outline: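 Read-out is yeast growth inhibition, calculated against vehicle-only controls. The compound was applied to a strain engineered with DNA damage repair alterations.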

[14] = NCI Yeast Anticancer Drug Screen. Data for the sgs1 strain (AID 173);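 note: 0% = growth of vehicle-only control cultures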; conditions: S. cerevisiae sgs1 mutant, hits give high values
Outline: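 Growth of a yeast strain bearing a defined genetic alteration is measured after compound treatment. Inhibition is expressed relative to vehicle-only controls.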

[15] = NCI Yeast Anticancer Drug Screen. Data for the rad18 strain (AID 177); conditions: S. cerevisiae rad18 mutant growth inhibition, hits give high values
Outline: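 Growth of the mutant yeast strain after compound exposure, normalised to vehicle-only cultures.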

[16] = at 5.0 µM (retest, dose inferred, filed as 0.5)
[17] = at 50.0 µM (retest, dose inferred, filed as 5.0)

Measured: growth inhibition

C[n+]1c(-c2ccc(NC(=O)c3ccc(C(=O)Nc4ccc(-c5cn6ccccc6[n+]5C)cc4)cc3)cc2)cn2ccccc21
active: [1]; at 33.0 µM 70% | [1]; at 100.0 µM 92% | [2]; at 33.0 µM 77% | [2]; at 100.0 µM 88% | [3]; at 33.0 µM 85% | [3]; at 100.0 µM 92% | [4]; at 33.0 µM 76% | [4]; [17] 98% | [4]; at 50.0 µM 74.8% | [4]; at 100.0 µM 91% | [5]; at 33.0 µM 82% | [5]; [17] 98% | [5]; at 100.0 µM 96% | [6]; at 33.0 µM 84% | [6]; at 100.0 µM 96% | [7]; [17] 97% | [8]; at 100.0 µM 89% | [9]; [17] 96% | [10]; at 33.0 µM 83% | [10]; [17] 97% | [10]; at 100.0 µM 93% | [11]; at 33.0 µM 84% | [11]; at 100.0 µM 94% | [12]; at 33.0 µM 89% | [12]; at 100.0 µM 94% | [13]; [17] 98% | [13]; at 50.0 µM 75.5%
inactive: [1]; at 1.2 µM 5% | [1]; at 3.7 µM 3% | [1]; at 11.0 µM 13% | [2]; at 1.2 µM -23% | [2]; at 3.7 µM -6% | [2]; at 11.0 µM 36% | [3]; at 1.2 µM 3% | [3]; at 3.7 µM 2% | [3]; at 11.0 µM 20% | [4]; at 1.2 µM 3% | [4]; at 3.7 µM 4% | [4]; [16] 16% | [4]; at 11.0 µM 17% | [5]; at 1.2 µM 4% | [5]; at 3.7 µM 9% | [5]; [16] 5% | [5]; at 11.0 µM 30% | [5]; at 50.0 µM 56.5% | [6]; at 1.2 µM -2% | [6]; at 3.7 µM -2% | [6]; at 11.0 µM 13% | [7]; [16] 15% | [7]; at 50.0 µM 64.5% | [8]; at 1.2 µM -1% | [8]; at 3.7 µM -4% | [8]; at 11.0 µM 18% | [8]; at 33.0 µM 66% | [9]; [16] 32% | [9]; at 50.0 µM 51.5% | [10]; at 1.2 µM -3% | [10]; at 3.7 µM 9% | [10]; [16] 37% | [10]; at 11.0 µM 30% | [10]; at 50.0 µM 57.6% | [11]; at 1.2 µM 4% | [11]; at 3.7 µM 2% | [11]; at 11.0 µM 18% | [12]; at 1.2 µM 2% | [12]; at 3.7 µM 1% | [12]; at 11.0 µM 23% | [13]; [16] 52%

Nc1c([N+](=O)[O-])cc2c3c(cccc13)CC2
inactive: [1]; at 1.2 µM 6% | [1]; at 3.7 µM 12% | [1]; at 11.0 µM 24% | [1]; at 33.0 µM 25% | [1]; at 100.0 µM 24% | [2]; at 1.2 µM 10% | [2]; at 3.7 µM 32% | [2]; at 11.0 µM 63% | [3]; at 1.2 µM 5% | [3]; at 3.7 µM 18% | [3]; at 11.0 µM 31% | [3]; at 33.0 µM 22% | [3]; at 100.0 µM 39% | [4]; at 1.2 µM 28% | [4]; at 3.7 µM 67% | [4]; [16] 3% | [6]; at 1.2 µM 11% | [6]; at 3.7 µM 14% | [6]; at 11.0 µM 30% | [6]; at 33.0 µM 39% | [6]; at 100.0 µM 54% | [7]; [16] 16% | [7]; [17] 54% | [7]; at 50.0 µM 52.5% | [8]; at 1.2 µM 8% | [8]; at 3.7 µM 14% | [8]; at 11.0 µM 17% | [8]; at 33.0 µM 20% | [8]; at 100.0 µM 26% | [9]; [16] -16% | [9]; [17] 20% | [9]; at 50.0 µM 21.5% | [10]; at 1.2 µM -4% | [10]; at 3.7 µM 0% | [10]; [16] -20% | [10]; at 11.0 µM 14% | [10]; at 33.0 µM 10% | [10]; [17] 17% | [10]; at 50.0 µM 21.4% | [10]; at 100.0 µM 11% | [11]; at 1.2 µM 3% | [11]; at 3.7 µM 10% | [11]; at 11.0 µM 18% | [11]; at 33.0 µM 25% | [11]; at 100.0 µM 55% | [12]; at 1.2 µM 5% | [12]; at 3.7 µM 14% | [12]; at 11.0 µM 20% | [12]; at 33.0 µM 28% | [12]; at 100.0 µM 53% | [14]; at 1.2 µM 8% | [14]; at 3.7 µM 20% | [14]; at 11.0 µM 33% | [14]; at 33.0 µM 45% | [14]; at 100.0 µM 65% | [13]; [16] 12% | [13]; [17] 65% | [15]; at 1.2 µM 24%
active: [2]; at 33.0 µM 74% | [2]; at 100.0 µM 71% | [4]; at 11.0 µM 79% | [4]; at 33.0 µM 77% | [4]; [17] 81% | [4]; at 50.0 µM 87.2% | [4]; at 100.0 µM 83% | [13]; at 50.0 µM 77.9% | [15]; at 3.7 µM 71% | [15]; at 11.0 µM 86% | [15]; at 33.0 µM 83% | [15]; at 100.0 µM 86%

CCSc1c2ccccc2c(-c2nc(F)nc(F)n2)n1CCc1ccccc1
inactive: [1]; at 1.2 µM -7% | [1]; at 3.7 µM -4% | [1]; at 11.0 µM 10% | [2]; at 1.2 µM -22% | [2]; at 3.7 µM -17% | [2]; at 11.0 µM -22% | [2]; at 33.0 µM -15% | [2]; at 100.0 µM 3% | [3]; at 1.2 µM -27% | [3]; at 3.7 µM -32% | [3]; at 11.0 µM -29% | [4]; at 1.2 µM -30% | [4]; at 3.7 µM -10% | [4]; [16] -23% | [4]; at 11.0 µM -6% | [4]; [17] 52% | [5]; at 1.2 µM -14% | [5]; at 3.7 µM -17% | [5]; [16] -43% | [5]; at 11.0 µM -4% | [5]; [17] 0% | [6]; at 1.2 µM -17% | [6]; at 3.7 µM -12% | [6]; at 11.0 µM 2% | [8]; at 1.2 µM -24% | [8]; at 3.7 µM -20% | [8]; at 11.0 µM 4% | [9]; [16] 19% | [10]; at 1.2 µM -11% | [10]; at 3.7 µM -21% | [10]; [16] 0% | [10]; at 11.0 µM -3% | [11]; at 1.2 µM -1% | [11]; at 3.7 µM -2% | [11]; at 11.0 µM 4% | [12]; at 1.2 µM -41% | [12]; at 3.7 µM -34% | [12]; at 11.0 µM -22% | [14]; at 1.2 µM 34% | [14]; at 3.7 µM 32% | [14]; at 11.0 µM 39% | [13]; [16] -12% | [15]; at 1.2 µM -5% | [15]; at 3.7 µM 0% | [15]; at 11.0 µM 7%
active: [1]; at 33.0 µM 80% | [1]; at 100.0 µM 97% | [3]; at 33.0 µM 81% | [3]; at 100.0 µM 97% | [4]; at 33.0 µM 72% | [4]; at 50.0 µM 87% | [4]; at 100.0 µM 96% | [5]; at 33.0 µM 78% | [5]; at 50.0 µM 80.7% | [5]; at 100.0 µM 98% | [6]; at 33.0 µM 84% | [6]; at 100.0 µM 97% | [8]; at 33.0 µM 89% | [8]; at 100.0 µM 97% | [9]; [17] 70% | [9]; at 50.0 µM 86.6% | [10]; at 33.0 µM 82% | [10]; [17] 88% | [10]; at 50.0 µM 86% | [10]; at 100.0 µM 97% | [11]; at 33.0 µM 77% | [11]; at 100.0 µM 98% | [12]; at 33.0 µM 75% | [12]; at 100.0 µM 97% | [14]; at 33.0 µM 79% | [14]; at 100.0 µM 98% | [13]; [17] 77% | [13]; at 50.0 µM 81.3% | [15]; at 33.0 µM 75% | [15]; at 100.0 µM 97%
